About 3,300 (0.97%) of roughly 340,000 compounds were called active. Roughly 9% stayed inconclusive and do not appear here. Calls come from the whole dose curve; as a rule, active = well fitted inhibition curve with a large enough effect; inconclusive = small, poorly fitted or top-dose-only effect, or effect the other way; inactive = flat fitted curve, though single readings scatter. This is one part of the list.
Assay: qHTS Assay for Modulators of miRNAs and/or Inhibitors of miR-21; note: nearly all actives have a fitted effect of over 55% in size
Conditions: HeLa miR-21-FLuc reporter, luciferase luminescence, 48 h; actives lower the signal
How it was run: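 Compounds were titrated across several concentrations (up to approximately 40 uM) and incubated 48 hours with HeLa miR-21-FLuc reporter cells (miR-21 target sequence downstream of FLuc, endogenous miR-21). Readout was firefly luciferase luminescence after lytic detection reagent.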
Potency is the fitted concentration of half-maximal effect.

Potency, active:
O=[N+]([O-])c1ccccc1N/N=C1\CC2CC=CC12 (stereo not drawn) 16.5 µM
COc1cccc(C2(O)CC(C(F)(F)F)=NN2C(=O)c2ccccn2)c1 (stereo not drawn) 13.1 µM
Cc1ccc(COc2ccc(-c3nnco3)cc2)cc1 4.14 µM
COC(=O)c1sc(-c2ccc(C(C)(C)C)cc2)cc1NC(=O)CCC(=O)O 5.21 µM
COc1ccc(N2C(=O)c3ccccc3NC2c2ccc(OC)c(Cn3nnc4ccccc43)c2)cc1 (stereo not drawn) 5.21 µM
CC(=O)N1N=C(c2ccc(C)cc2)OC1c1ccc(C(C)C)cc1 (stereo not drawn) 3.29 µM
N=c1cc(C2(O)CCCCC2)n2c(nc3ccccc32)s1 0.185 µM
CCCSc1nc(N)nc(-c2cccs2)c1C#N 13.1 µM
O=C(OCc1ccccc1F)c1ccc2c(c1)OCCO2 18.5 µM
COc1ccc(CNC(=O)Nc2ccccc2)cc1 4.65 µM
COCCNc1oc(-c2ccc(Cl)cc2)nc1C#N 9.27 µM
CCOC(=O)c1ccccc1N/C=C/C(=O)c1cccs1 9.27 µM
Cn1ccc(NC(=O)Nc2ccc(Cl)cc2Cl)n1 3.69 µM
Clc1ccccc1CSc1ncn(-c2ccccc2)n1 5.85 µM
O=C(NC(=S)Nc1ccccc1C(=O)O)c1ccc(-c2ccc(Br)cc2)o1 11.7 µM
Cc1cccnc1Nc1nc(-c2ccc(O)cc2O)cs1 5.21 µM
NC(=O)c1sc2nc(-c3ccccc3)ccc2c1N 1.85 µM
Cc1ccc2nc(Cl)c(/C=C/C(=O)c3ccco3)cc2c1 14.7 µM
Fc1ccccc1NC(=S)N/N=C/c1ccccc1Br 4.65 µM
Cc1nc(-c2ccc(Cl)cc2)sc1C(=O)O 11.7 µM
CC(CNC(=O)c1ccc2c(c1)nc1n2CCOC1)c1ccccc1 (stereo not drawn) 13.1 µM
N#Cc1c(-n2ncnc2-c2ccc(F)cc2)sc2c1CCCCC2 3.69 µM
O=C1CCCC(O)=C1N=Nc1ccc2c(c1)OCO2 14.7 µM
COc1ccc2cc3cc(C(=O)N4CCCCCC4)oc3nc2c1 0.414 µM
Cc1ccc(-n2nnc(-c3nsc(NC(=O)c4ccccc4)n3)c2C)cc1 5.21 µM
Cc1ccc2cc(CCNC(=O)c3cccs3)c(=O)[nH]c2c1C 2.93 µM
Cc1ccn2c(Nc3ccc4c(c3)OCCO4)c(-c3ccc(Cl)s3)nc2c1 13.1 µM
Cc1nc(NC(=O)C2CCCC2)sc1Cc1ccc2c(c1)OCO2 9.27 µM
CNC(=O)c1ccc(NC(=O)/C=C/c2cccc(F)c2)cc1 10.4 µM
CCC1CCCCN1CCCNC(=O)c1ccc2nc(N3CCC(C)CC3)sc2c1 (stereo not drawn) 0.0656 µM
CCN(CC)c1ccc(-c2nc3cnccc3n2C)cc1 3.69 µM
COc1ccc(C(=O)/C=C/Nc2cc(C)on2)cc1 2.93 µM
CC(=O)c1sc(N/N=C\c2ccc(N(C)C)cc2)nc1C 0.927 µM
CC(=O)Nc1ccc2c(c1)ncn2-c1ccccc1 7.36 µM
Oc1c(/C=N/c2ccccn2)sc2ccccc12 2.07 µM
N#Cc1cc2cc3c(cc2nc1SCC(=O)N1CCOCC1)OCO3 0.656 µM
Cc1nnc(SCc2nc3ccccc3s2)n1-c1ccccc1 16.5 µM
O=C(O)C(=O)/C(=C\c1ccsc1)c1ccc2ccccc2n1 1.47 µM
Cc1[nH]n(C(N)=S)c(=O)c1N=Nc1ccc2ccccc2c1 1.47 µM
O=C(COc1ccc(F)cc1Br)N1CCc2ccccc21 1.26 µM
COCCCNC(=O)COc1ccc(Br)cc1Cl 10.4 µM
Cc1ccc2oc(-c3cccc(NC(=O)Cn4cnc5c(=O)n(C)c(=O)n(C)c54)c3)nc2c1 6.56 µM
COc1cccc2cc(-c3nnc(Nc4ccccc4C)s3)c(=O)oc12 0.736 µM
CCOC(=O)N/N=C/c1c(C)nn(-c2ccccc2Cl)c1Cl 7.36 µM
CCCNc1ccc(C(=O)OCC)cc1[N+](=O)[O-] 16.5 µM
Cc1cc(C)c2c(N)c(C(=O)NCC3CCCCC3)sc2n1 6.56 µM
O=C(Nc1ccccc1F)c1ccc2ncsc2c1 9.27 µM
CCn1c(C)nc2cc(C(=O)NNC(=S)Nc3ccccc3Cl)ccc21 7.36 µM
CCc1nc(NC(C)(C)C)c2cnn(-c3ccccc3)c2n1 7.36 µM
Cc1cccc(OCCn2nnc3sc4c(c3c2=O)CCCC4)c1 18.5 µM
O=C(COc1ccccc1Cl)Nc1ccc2c(c1)OCO2 1.85 µM
C/C(N)=C(/C#N)C(=O)CSc1ccccc1F 8.26 µM
COc1ccc(C2=NN(S(C)(=O)=O)C(c3ccc4nccnc4c3)C2)cc1 (stereo not drawn) 7.36 µM
Cc1ccc(/C(N)=N/OC(=O)c2ccc(C)cc2Cl)cc1 0.261 µM
CSc1ccccc1C(=O)Nc1ccc2c(c1)CCC2 7.36 µM
CC1CCC(NC(=O)CNC(=O)c2cccs2)CC1 (stereo not drawn) 3.29 µM
Cc1nn(-c2ccccc2)c(Cl)c1/C=N/NC(N)=O 16.5 µM
CCOC(=O)c1sc2nc3c(cc2c1N)COC(C)(C)C3 1.17 µM
Cc1cccc(-n2nnc(-c3nc(-c4cccs4)no3)c2N)c1 0.329 µM
O=C(NCCCn1ccnc1)c1cc(-c2ccccc2)on1 16.5 µM
CCOC(=O)c1sc2nc3c(cc2c1N)COC(C(C)C)C3 (stereo not drawn) 0.0414 µM
COc1ccccc1OCCCOc1ccc([N+](=O)[O-])cc1Cl 7.36 µM
c1ccc(CN2CCN(c3nc4ccccc4s3)CC2)cc1 1.31 µM
COc1cccc(/C=C(/CC(=O)Nc2ccc(N3CCOCC3)cc2)c2nc3ccccc3s2)c1 16.5 µM
Clc1ccc(OCc2cn3ccccc3n2)c2ncccc12 6.56 µM
O=C(NCc1ccccc1)c1cccc(COc2cc(Cl)ccc2Cl)c1 7.36 µM
Cc1cccc2c1-c1sc(C(=O)Nc3ccccc3C(N)=O)cc1CO2 0.165 µM
CCn1c(C)nc2cc(C(=O)NNC(=S)Nc3ccc(F)cc3)ccc21 8.26 µM
C(=C\c1nc(-c2ccccc2)no1)/c1ccccc1 1.04 µM
Cc1nccc(-c2cc(-c3ccc(Cl)cc3Cl)no2)n1 2.33 µM
CSc1ccc(NC(=O)NCc2ccccc2)cc1 9.27 µM
Cc1cccc(C)c1Nc1nnc(SCc2nc3ccccc3s2)s1 4.65 µM
Cc1nc(COC(=O)c2c(C)nn(-c3ccccc3)c2C)cs1 16.5 µM
O=[N+]([O-])c1cccc2ccc(/C=C/c3ccc(F)cc3)nc12 7.36 µM
CCCCNC(=O)N(C)c1nc2ccccc2s1 8.26 µM
c1ccc2c(c1)CCN(C1=Nc3cccc4cccc1c34)C2 18.5 µM
CC(C)Sc1ncnc2c1cnn2-c1ccccc1 2.61 µM
Cc1ccccc1-c1nnc(CN2CCC(C)CC2)o1 14.7 µM
CC1CCN(c2nc3ccc(C(=O)NCCCN4CCCCC4)cc3s2)CC1 0.0927 µM
CCN(CC)CCn1c2ccccc2c2nc3ccc([N+](=O)[O-])cc3cc21 14.7 µM
Cc1ccc2c(CN(C)Cc3cccc(F)c3)cc(=O)oc2c1 13.1 µM
O=C(OCc1csc(-c2ccccc2)n1)c1ccc(O)cc1 14.7 µM
O=C(c1ccc(-c2ccc([N+](=O)[O-])cc2)o1)N1CCCCC1 1.85 µM
Cc1csc2ncc(C(=O)NCCc3ccccc3)c(=O)n12 16.5 µM
COc1cc(/C=C/c2ccc(O)cc2)cc(OC)c1 2.93 µM
N#Cc1ccccc1CSc1nnc(-c2ccc(Br)cc2)o1 0.414 µM
COCCCNC(=O)c1ccc(NC(=O)c2nsc3ccccc23)cc1 3.69 µM
O=C(Nc1ncccc1Cl)c1cc2ccccc2o1 0.656 µM
Cc1cccc2nc(COc3ccc4ccccc4c3Br)cn12 2.07 µM
CC1SCC(NC(=O)c2ccccc2Cl)CS1 (stereo not drawn) 13.1 µM
CCn1c(O)c(/C=C2\C=Nc3ccccc32)sc1=O 1.17 µM
CCc1ccc(NC(=O)c2ccccc2Br)cc1 2.07 µM
CCOc1ccc(/C=N/N(C)c2ccccc2)cc1OC 4.65 µM
C=CCNC(=S)NNC(=O)COc1ccc2cc(Br)ccc2c1 7.36 µM
Cc1cnc(C(=O)Nc2ccc(C(C)C)cc2)cn1 1.65 µM
O=C(Nc1ncc(Cc2cccc(Cl)c2Cl)s1)C1CCCO1 (stereo not drawn) 7.36 µM
O=C(O)c1ccc(/C=N/Nc2cccc(C(F)(F)F)c2)cc1 7.36 µM
C/C(=N/Nc1ccc(C(=O)O)cc1)c1ccc(O)c(O)c1O 18.5 µM
Cn1c(-c2ccc3nc(N)sc3c2)nc2cc(N)ccc21 18.5 µM
CCC(=O)N1CCc2nc(-c3ccccc3)sc2C1 14.7 µM
COc1ccc(NC(=O)c2ccc(C)cc2)c(OC)c1 5.85 µM
N/C(=N\OC(=O)COc1ccc(Cl)cc1Br)c1ccncc1 1.65 µM
Cc1ccc(OCC(=O)Nc2ccon2)c([N+](=O)[O-])c1 6.56 µM
CCc1ccc(CNc2ccc3c(c2)ncn3C(C)(C)C)cc1 5.85 µM
COc1cccc(C(=O)Nc2cc3c(cc2Cl)OCCCO3)c1 0.826 µM
COc1ccccc1-c1cc(C(=O)N2CCCC2)no1 1.85 µM
Cc1ccc(-n2ncc3c(NC4CCCCC4)ncnc32)cc1 0.521 µM
COc1cccc(-n2nnc(-c3nc(-c4cccs4)no3)c2N)c1 1.04 µM
